Results filed as inconclusive are left out. Where a call stands in place of a potency, no number is given. Active and inactive are the calls of the source. Calls come from the whole dose curve; as a rule, active = well fitted curve in the direction sought with a large enough effect; inconclusive = small, poorly fitted or top-dose-only effect, or another doubt; inactive = no such curve, though single readings can be large; an effect the other way counts as inactive or inconclusive.
Tests used:
[1] = target: Aldehyde dehydrogenase, mitochondrial (Homo sapiens) (UniProt P05091); assay: qHTS for Inhibitors of the Aldehyde Dehydrogenase Family (ALDH2) Primary screen (AID 2061308); note: nearly all actives have a fitted effect of over 55% in size; note: potency is the fitted concentration of half-maximal effect
[2] = target: Retinaldehyde dehydrogenase 3 (Homo sapiens) (UniProt P47895); assay: qHTS for Inhibitors of the Aldehyde Dehydrogenase Family (ALDH1A3) Primary screen (AID 2061315)

Structure (SMILES) | Potency [1] | Potency [2]
COc1cccc(C2c3c(ncn(-c4ccccc4SC)c3=N)Oc3ccc4ccccc4c32)c1 (stereo not given) | inactive | inactive
CCN(CC)CCn1c(-c2ccccc2)nc2c(NC3CCCCC3)nc(C)nc21 | inactive | inactive
Cc1ccc(-c2nccc(=O)n2CC(=O)N(C)C(C)c2ccco2)cc1 (stereo not given) | inactive | inactive
O=S(=O)(Nc1nc(CN2CCOCC2)nc2sc3c(c12)CCCC3)c1ccc2ccccc2c1 | inactive | inactive
N#Cc1cc(NC(=O)Nc2cccc(-c3ccncc3)n2)ccc1Cl | inactive | inactive
COc1cccc(CN2C(=O)c3ccccc3NC2c2ccc(OC)c(COc3c(C)cc(NC(C)=O)cc3C)c2)c1 (stereo not given) | inactive | inactive
CCOC(=O)C1CCC(C(=O)Nc2ccc([S+](=O)([O-])Nc3nccs3)cc2)CC1 (stereo not given) | inactive | inactive
Cc1cnc(-c2ccccc2C(C)C)nc1NCc1cccnc1 | inactive | inactive
Cc1cn2c(n1)Cc1ccc(Cl)cc1C(c1ccc(N)cc1)=N2 | inactive | inactive
CN(Cc1ccco1)c1ncnc2ccc(-c3ccc4c(c3)OCO4)cc12 | inactive | inactive
Cc1ccc(S(=O)(=O)N2CCN(c3nc(C#N)nc4ccccc34)CC2)cc1 | inactive | inactive
CC/C(=C(\c1ccc(O)cc1)c1ccc(OCCNC)cc1)c1ccccc1 | inactive | inactive
O=C1CCc2cc(S(=O)(=O)Nc3ccc4c(c3)CCC4)ccc2N1 | inactive | inactive
COc1cccc(C2=Nn3c(nnc3-c3ccccc3O)SC2)c1 | inactive | inactive
CC(C)(C)OC(=O)N1CCN(c2ccc(NCc3ncc(-c4ccc(C#N)cc4)s3)cc2)CC1 | 4.47 µM (active) | inactive
O=C(NC1CCCc2c1cnn2-c1ccc(F)cc1F)c1ccc(C2(C(F)(F)F)N=N2)cc1 (stereo not given) | inactive | inactive
CC(C)N1CCc2c(-c3nc4ccccc4s3)csc2C1 | inactive | inactive
O=C(Nc1ccc(Cl)c(Cl)c1)Nc1ccnc(-c2ccncc2)n1 | inactive | inactive
Fc1cc(Nc2nc(-c3ccncc3)nc3ccccc23)ccc1-c1cccc(OC(F)F)c1 | inactive | inactive
CCCn1c(-c2ccc(F)cc2)nc2c(NCCN3CCSCC3)nc(C)nc21 | inactive | inactive
Cc1nc(NC2CCCCC2)c2nc(-c3ccccc3)n(CCN3CCCCC3)c2n1 | inactive | inactive
Cc1cc2c(s1)c1cnn(Cc3ccc(F)cc3F)c(=O)c1n2C | inactive | inactive

Structure (SMILES) | Potency [1] | Potency [2]
CCOc1ccc(CCNC(=O)c2cc3sccc3[nH]2)cc1OCC | inactive | inactive
O=c1[nH]c2ccc(S(=O)(=O)N3CCN(S(=O)(=O)c4c(F)cccc4F)CC3)cc2[nH]c1=O | inactive | inactive
Cc1ccc(-c2nnc(N3CCC(C(N)=O)CC3)s2)cc1 | inactive | inactive
Cc1noc(C)c1-c1ccc2ncnc(NCc3ccccc3C(F)(F)F)c2c1 | inactive | inactive
Cn1nnnc1Sc1ncnc2scc(-c3cccc([N+](=O)[O-])c3)c12 | inactive | inactive
Cc1ccc(S(=O)(=O)Nc2cnccc2C(=O)Nc2nc(C3CCC3)cs2)cc1 | inactive | inactive
Cc1cccc(-n2cnc3cc(C(=O)N4CCCCCC4)ccc32)c1 | inactive | inactive
O=C(O)c1c(-c2ccccc2)no[n+]1[O-] | inactive | inactive
Cc1nc(C)c(-c2ccc3ncnc(NCCc4cnc[nH]4)c3c2)s1 | inactive | inactive
Cc1cc(NS(=O)(=O)c2ccc(NC(=O)Cc3cccc(Cl)c3)cc2)no1 | inactive | inactive
Cc1ccc(-c2ccnn(CC(=O)N(C)C(C)c3ccco3)c2=O)cc1 (stereo not given) | inactive | inactive
CN(Cc1cncn1C)c1ncnc2ccc(-c3ccc4c(c3)OCO4)cc12 | inactive | inactive
C[C@@H]1CC[C@]2(C(=O)O)CC[C@]3(C)C(=CCC4[C@@]5(C)C[C@@H](O)[C@H](O)[C@@](C)(CO)C5CC[C@]43C)C2[C@H]1C (stereo not given in full) | inactive | inactive
Fc1cc(F)cc(Nc2nc(NC3CCCC3)nc(C3CO3)n2)c1 (stereo not given) | inactive | inactive
CCCCCC1CCC(C(=O)Nc2ccc(S(=O)(=O)Nc3nccs3)cc2)CC1 (stereo not given) | inactive | inactive
COc1cc(O)c(C(CC(=O)N2CC(C)NC(C)C2)c2ccc3c(c2)OCO3)c(OC)c1 (stereo not given) | inactive | inactive
CCOc1ccc(CCNC(=O)c2cc3sccc3n2Cc2ccccn2)cc1OCC | inactive | inactive
CCCCN(C)C(=O)Cn1nc(-c2cccc(C)c2)ccc1=O | inactive | inactive
CCN(Cc1sccc1C)c1ncnc2ccc(-c3ccc4c(c3)OCO4)cc12 | inactive | inactive
O=S(=O)(c1cccc2ccccc12)n1ccc2ccc(N3CCN4CCCC4C3)cc21 (stereo not given) | inactive | inactive
C=C1C(=O)O[C@@H]2C[C@]3(C)[C@@H](CCC(C)O)[C@@H]3C[C@H]12 (stereo not given in full) | inactive | inactive
Fc1cnc(-c2ccccc2C(F)F)nc1NCc1ccc(-n2ccnn2)cc1 | inactive | inactive

Structure (SMILES) | Potency [1] | Potency [2]
O=C1CCCC2=C1[C@@]1(CCC(c3ccccc3)C1)N=C(Nc1nc3ccccc3o1)N2 (stereo not given in full) | inactive | inactive
CSc1ccccc1-c1ncc(C)c(NCc2ccc(-c3cccnc3)cc2)n1 | inactive | inactive
Fc1ccc(CNc2nc(-c3ccccc3C(F)(F)F)nc3ccccc23)cc1 | inactive | inactive
O=C(CNC(=O)c1ccc(Cl)cc1Cl)OC(C(=O)Nc1cc(C(F)(F)F)ccc1Cl)c1ccccc1 (stereo not given) | inactive | inactive
CCCn1c(-c2ccc(F)cc2)nc2c(NCCCCN(C)C)nc(C)nc21 | inactive | inactive
CC(=O)Nc1sc2c(c1-c1ccc3c(c1)CCO3)CCNC2 | inactive | inactive
Oc1ccc(CNCc2ccccc2F)c2cccnc12 | inactive | inactive
O=[N+]([O-])c1cccc(S(=O)(=O)N2CCN(S(=O)(=O)c3ccc4c(c3)OCCO4)CC2)c1 | inactive | inactive
N[C@H]1CCN(c2cnc3c(O)ccc(C(=O)O)c3c2)C1 | inactive | inactive
COc1ccc(OC)c(C2=Nn3c(nnc3-c3ccc(OC)c(OC)c3)SC2)c1 | inactive | inactive
CCOC(=O)C1CCN(C(=O)C2(NC(=O)Nc3ccccc3Cl)CC2)CC1 | inactive | inactive
Cc1ccc(-c2ccc(=O)n(CC(=O)N(C)CCN(C)C)n2)cc1 | inactive | inactive
CCOC(=O)c1cnc2ccc(-c3cncc(NS(=O)(=O)c4ccccc4)c3)cn12 | inactive | inactive
N#Cc1cccc(NC(=O)Nc2nnc(-c3ccncc3)s2)c1 | inactive | inactive
COc1cc(O)c(C(CC(=O)N2CCCC(C(=O)c3ccccc3)C2)c2ccc3c(c2)OCO3)c(OC)c1 (stereo not given) | inactive | inactive
O=C(NCCc1ccc(OCC(F)(F)F)c(OCC(F)(F)F)c1)c1cc2sccc2n1Cc1ccccc1 | inactive | inactive
COC(=O)C1=C(C)NC(COC(N)=O)=C(C(=O)OC(C)C)C1c1cccc(Cl)c1Cl (stereo not given) | inactive | inactive
O=S(=O)(c1ccc2ccccc2c1)N1CCN(S(=O)(=O)c2c(F)cccc2F)CC1 | inactive | inactive
CC(=O)c1ccc(O[C@@H]2O[C@H](CO)[C@@H](O)[C@H](O)[C@H]2O)cc1 | inactive | inactive
Cc1ccc(NS(=O)(=O)c2cc3c(cc2NC(C)C)NC(=O)CC3)cc1C | inactive | inactive
Cc1ccc(NC(=O)CSc2nnc(-c3cccc([S+](=O)([O-])N4CCCC4)c3)n2-c2ccccc2)cc1 | inactive | inactive
CCc1cccc(CC)c1OCc1cc(C2Nc3ccccc3C(=O)N2Cc2ccco2)ccc1OC (stereo not given) | inactive | inactive

Structure (SMILES) | Potency [1] | Potency [2]
C(#Cc1cccs1)c1cccnc1 | inactive | inactive
Cc1ccc(-c2cc(C(=O)Nc3ccc(S(N)(=O)=O)cc3)c3ccccc3n2)cc1C | inactive | inactive
COc1cc(NS(=O)(=O)c2ccc3ccccc3c2)c2ncccc2c1 | inactive | inactive
CC1CC1C(=O)Nc1ccc([S+](=O)([O-])Nc2nccs2)cc1 (stereo not given) | inactive | inactive
COc1cc(-c2ccc3ncnc(N(C)Cc4csc(C)n4)c3c2)cc(OC)c1OC | inactive | inactive
O=C(Nc1nc(-c2ccccc2)cs1)c1ccccc1-n1cnnn1 | inactive | inactive
O=C1NC2=C(C(=O)CCC2)C(c2ccccc2Cl)N1 (stereo not given) | inactive | inactive
Cc1ccsc1CN(C)c1ncnc2ccc(-c3ccc([C@@H](C)O)o3)cc12 | inactive | inactive
O=C(Nc1ccc(-c2cccnc2)nc1)c1cccs1 | inactive | inactive
Cc1ccc(C(=O)NCC(=O)OC(C(=O)Nc2cc(C(F)(F)F)ccc2Cl)c2ccccc2)cc1 (stereo not given) | inactive | inactive
CCCn1c(C)nc2c(NCCOC)nc(C)nc21 | inactive | inactive
COc1cccc(C)c1NC(=O)C(OC(=O)CNC(=O)c1ccccc1)c1ccccc1 (stereo not given) | inactive | inactive
O=C(O)c1ccc2c(c1)C(=O)N([C@H](Cc1ccc(-c3ccccc3)cc1)C(=O)O)C2=O | inactive | inactive
O=S(=O)(c1cccc(C(F)(F)F)c1)N1CCN(S(=O)(=O)c2ccc3c(c2)OCCO3)CC1 | inactive | inactive
CC(Cc1cnccn1)Nc1cnc2c(O)ccc(C(=O)O)c2c1 (stereo not given) | inactive | inactive
Cn1nnnc1Sc1ncnc2scc(-c3cccc(C#N)c3)c12 | inactive | inactive
CC(=O)c1cccc(-c2ccc(-c3nc4ccccc4c(=O)[nH]3)o2)c1 | inactive | inactive
CC#CC(=O)Nc1ccc2ncnc(Nc3cccc(Br)c3)c2c1 | inactive | inactive
COc1ccccc1-c1ccc(=O)n(CC(=O)NCCc2ccccc2)n1 | inactive | inactive
